# According to PubChem BioAssay (NCI):
# Where “and” joins values, the source holds several entries; their conditions need not be identical. Identical values can stand only once. About 83,000 compounds went through this panel and 20% of them were active in at least one assay; those are over-represented in the sample as a whole.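 Activity criterion: percent growth below 10, measured after cells in 96-well plates were exposed to a single compound concentration for 48 hours.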 Calls of active or inactive are those of the source.
# Test system: MCF7 breast
# Test: NCI-60 one-dose screen, 48 h (100 = growth as untreated, 0 = no growth, -100 = all killed)
# Details: 10 µM unless noted
row,Compound,growth
1,CC1=C/C(O)CC(=O)Cc2nc(co2)C(=O)N2CCC=C2C(=O)OC(C(C)C)C(C)/C=C\C(=O)NC/C=C\1 (stereo unspecified),71.8% (inactive)
2,O=C1OC(c2ccccc2)=N/C1=C\c1ccccc1,98.4% (inactive)
3,COc1ccc(Nc2ccc3ccccc3c2)cc1,58.1% (inactive)

# Test system: HCT-116 colon
# Test: as above
# Details: 10 µM unless noted
row,Compound,growth
1,CCc1cc(C)cc(O)c1,98.2% (inactive)
2,NN1CCOC(c2ccccc2)C1 (stereo unspecified),91.2% (inactive)
3,ClCCOCCOc1ccc(C2CCCCC2)cc1,99.5% (inactive)
4,O=c1n(CC2CO2)c(=O)n(CC2CO2)c(=O)n1CC1CO1 (stereo unspecified),73.9% (inactive)
5,Cc1ccc(S(=O)(=O)c2ccccc2)cc1,18.8% (inactive)
6,O=C(/C=C/c1ccccc1)c1ccccc1,6.71% (active)
7,Cc1cc(-c2ccc(N=Nc3ccc4c(S(=O)(=O)O)cc(S(=O)(=O)O)c(N)c4c3O)c(C)c2)ccc1N=Nc1ccc2c(S(=O)(=O)O)cc(S(=O)(=O)O)c(N)c2c1O,85.8% (inactive)
8,c1ccc(CNCCNCc2ccccc2)cc1,103% (inactive)
9,Cc1cc2ccccc2cn1,99% (inactive) and 108% (inactive)
10,OC1COC(OCc2ccccc2)C(O)C1O (stereo unspecified),99.6% (inactive)
11,CCCCCCCCCCCCCCCc1ccc(N)c(OC2OC(CO)C(O)C(O)C2O)c1 (stereo unspecified),87.7% (inactive)
12,O=C(O)CCCl,94.8% (inactive)
13,C#CCOC(=O)Nc1ccccc1,105% (inactive)
14,CC(C)C(C)(C)c1ccc(O)cc1,105% (inactive)
15,Cc1cc(-c2cc(C)c(O)c(C)c2)cc(C)c1O,83.7% (inactive)
16,CC1(C)COC(=S)N1,105% (inactive)
17,CCOC(=O)c1c(C)cc(=O)oc1C,95.4% (inactive)
18,CC[C@H](CC[C@@H](C)[C@H]1CC[C@H]2[C@@H]3CC=C4C[C@@H](O)CC[C@]4(C)[C@H]3CC[C@]12C)C(C)C,94.6% (inactive) and 105% (inactive)
19,CN1CNC(=O)NC1,105% (inactive)

row,Compound,growth
1,CC1CCC2(OC1)OC1CC3C4CC=C5CC(O)CCC5(C)C4CCC3(C)C1C2C (stereo unspecified),92.2% (inactive)
2,COc1cc(C(O)C2C(=O)OCC2C2(c3ccc4c(c3)OCO4)SCCCS2)cc(OC)c1OC (stereo unspecified),91.7% (inactive)
3,Nc1nc(N)c2[nH]cnc2n1,90.5% (inactive)
4,Cn1cnc([N+](=O)[O-])c1Sc1ncn[nH]1,101% (inactive)
5,O=c1[nH]cnc2c1ncn2C1OC(CO)C(O)C1O (stereo unspecified),102% (inactive) and 116% (inactive) and 92.9% (inactive)
6,CC(=O)OCC1OC(OC(C)=O)C(OC(C)=O)C(OC(C)=O)C1OC(C)=O (stereo unspecified),103% (inactive)
7,O=C1c2c(O)ccc(O)c2C(=O)c2c(NCCNCCO)ccc(NCCNCCO)c21,-20.2% (active) and -44.9% (active)
8,c1ccc(-c2nc3ccccc3s2)cc1,97.3% (inactive)
9,CCCCCCCCCCCCCCCCC(C(=O)O)C(O)(CC(=O)O)C(=O)O (stereo unspecified),105% (inactive) and -35.5% (active)
10,Nc1cc(N)c(N)cc1N,0.84% (active)
11,O=[N+]([O-])c1cccc(SSc2cccc([N+](=O)[O-])c2)c1,94% (inactive)
12,Oc1ccc(Cc2ccccc2Cl)c(O)c1,96.6% (inactive)
13,OCCN1CCCCCCC1,97.1% (inactive)
14,CC1CCC(C(C)C)C(NNC(N)=O)C1 (stereo unspecified),99.5% (inactive)
15,Fc1ccc([I+]c2ccc(F)cc2)cc1,32.9% (inactive)
16,CC1=C/C(O)CC(=O)Cc2nc(co2)C(=O)N2CCC=C2C(=O)OC(C(C)C)C(C)/C=C\C(=O)NC/C=C\1 (stereo unspecified),34.3% (inactive)
17,COc1ccc2cc1Oc1ccc(cc1)C[C@H]1c3cc(c(OC)cc3CCN1C)Oc1c(OC)c(OC)cc3c1[C@H](C2)N(C)CC3,14% (inactive)
18,O=C1OC(c2ccccc2)=N/C1=C\c1ccccc1,102% (inactive)
19,COc1ccc(Nc2ccc3ccccc3c2)cc1,79% (inactive)

# Test system: HCC-2998 colon
# Test: as above
# Details: 10 µM unless noted
row,Compound,growth
1,CCc1cc(C)cc(O)c1,104% (inactive)
2,NN1CCOC(c2ccccc2)C1 (stereo unspecified),107% (inactive)
3,ClCCOCCOc1ccc(C2CCCCC2)cc1,106% (inactive)
4,O=c1n(CC2CO2)c(=O)n(CC2CO2)c(=O)n1CC1CO1 (stereo unspecified),94.8% (inactive)
5,Cc1ccc(S(=O)(=O)c2ccccc2)cc1,51.6% (inactive)
6,O=C(/C=C/c1ccccc1)c1ccccc1,120% (inactive)
7,Cc1cc(-c2ccc(N=Nc3ccc4c(S(=O)(=O)O)cc(S(=O)(=O)O)c(N)c4c3O)c(C)c2)ccc1N=Nc1ccc2c(S(=O)(=O)O)cc(S(=O)(=O)O)c(N)c2c1O,117% (inactive)
8,c1ccc(CNCCNCc2ccccc2)cc1,116% (inactive)
9,Cc1cc2ccccc2cn1,112% (inactive) and 118% (inactive)
10,CCCCCCCCCCCCCCCc1ccc(N)c(OC2OC(CO)C(O)C(O)C2O)c1 (stereo unspecified),9.53% (active)
11,O=C(O)CCCl,104% (inactive)
12,C#CCOC(=O)Nc1ccccc1,100% (inactive)
13,CC(C)C(C)(C)c1ccc(O)cc1,114% (inactive)
14,Cc1cc(-c2cc(C)c(O)c(C)c2)cc(C)c1O,92.3% (inactive)
15,CC1(C)COC(=S)N1,106% (inactive)
16,CCOC(=O)c1c(C)cc(=O)oc1C,103% (inactive)
17,CC[C@H](CC[C@@H](C)[C@H]1CC[C@H]2[C@@H]3CC=C4C[C@@H](O)CC[C@]4(C)[C@H]3CC[C@]12C)C(C)C,108% (inactive)
18,CN1CNC(=O)NC1,113% (inactive) and 102% (inactive)

row,Compound,growth
1,CC1CCC2(OC1)OC1CC3C4CC=C5CC(O)CCC5(C)C4CCC3(C)C1C2C (stereo unspecified),112% (inactive)
2,COc1cc(C(O)C2C(=O)OCC2C2(c3ccc4c(c3)OCO4)SCCCS2)cc(OC)c1OC (stereo unspecified),98.5% (inactive)
3,Nc1nc(N)c2[nH]cnc2n1,86% (inactive)
4,O=c1[nH]cnc2c1ncn2C1OC(CO)C(O)C1O (stereo unspecified),102% (inactive) and 113% (inactive) and 127% (inactive)
5,CC(=O)OCC1OC(OC(C)=O)C(OC(C)=O)C(OC(C)=O)C1OC(C)=O (stereo unspecified),111% (inactive) and 101% (inactive)
6,O=C1c2c(O)ccc(O)c2C(=O)c2c(NCCNCCO)ccc(NCCNCCO)c21,-88.5% (active)
7,c1ccc(-c2nc3ccccc3s2)cc1,97.2% (inactive)
8,CCCCCCCCCCCCCCCCC(C(=O)O)C(O)(CC(=O)O)C(=O)O (stereo unspecified),96.9% (inactive)
9,Nc1cc(N)c(N)cc1N,101% (inactive)
10,O=[N+]([O-])c1cccc(SSc2cccc([N+](=O)[O-])c2)c1,108% (inactive)
11,Oc1ccc(Cc2ccccc2Cl)c(O)c1,91.3% (inactive)
12,OCCN1CCCCCCC1,100% (inactive)
13,CC1CCC(C(C)C)C(NNC(N)=O)C1 (stereo unspecified),91.8% (inactive)
14,Fc1ccc([I+]c2ccc(F)cc2)cc1,71.7% (inactive)
15,CC1=C/C(O)CC(=O)Cc2nc(co2)C(=O)N2CCC=C2C(=O)OC(C(C)C)C(C)/C=C\C(=O)NC/C=C\1 (stereo unspecified),118% (inactive)
16,COc1ccc2cc1Oc1ccc(cc1)C[C@H]1c3cc(c(OC)cc3CCN1C)Oc1c(OC)c(OC)cc3c1[C@H](C2)N(C)CC3,0.135% (active)
17,O=C1OC(c2ccccc2)=N/C1=C\c1ccccc1,96.6% (inactive)
